Test results published in a collection of fitness landscapes (doi:10.1016/j.celrep.2020.107928).
Whole data set: some 81,000 sequences, median “one-hybrid fitness for binding NBS DNA” near -0.1, cut for the highest 2% near 0.36. The list comes from a sample in which the highest values are over-represented; it also holds similar and randomly drawn sequences.

B1: Caulobacter ParB omega fusion; a variant is named by its letters at X, in order, B8GW30 (parent)
chain: MESVVVGEPGMSEGRRGLGRGLSALLGEVDAAPAQAPGEQLGGSREAPIEILQRNPDQPRRTFREEDLEDLSNSIREKGVLQPILVRPSPDTAGEYQIVAGERAWRAAQRAGLKTVPIMVRELDDLAVLEIGIIENVQRADLNVLEEALSYKVLMEKFERTQENIAQTIGKSXSHVANXMRLLXLPDEVQSYLVSGELTAXHARAIAAAADPVALAKQIIEGGLSVRETEALARKAPNLSAGKSKGGRPPRVKDTDTQALESDLSSVLGLDVSIDHRGSTGTLTITYATLEQLDDLCNRLTRGI

Variants of: B1
Test: one-hybrid fitness for binding NBS DNA (the Noc-binding site; scaled: cognate 1, non-cognate 0); higher = stronger binding
Conditions: with NBS DNA site
Method in brief: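 Caulobacter ParB libraries with four specificity codons randomised were screened by bacterial one-hybrid selection in the E. coli USO strain, using a HIS3 reporter whose site lies 19 bp from the promoter. Selection ran for 48 hours at 37°C on M9 lacking histidine, with 0.1 mM IPTG and 5 mM 3-AT. Plasmids were Illumina-sequenced before and after selection, three replicate libraries were pooled, and variants with under 10 reads were dropped. Fitness is the log change in each variant's read ratio to wild type, rescaled against the cognate and non-cognate sites.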

one-hybrid fitness for binding NBS DNA, 0.505:
QSRY

one-hybrid fitness for binding NBS DNA, 0.475:
QKTS

one-hybrid fitness for binding NBS DNA, 0.403:
QMTS

one-hybrid fitness for binding NBS DNA, 0.253:
RRMQ

one-hybrid fitness for binding NBS DNA, 0.262:
QTYY

one-hybrid fitness for binding NBS DNA, 0.543:
QKAT

one-hybrid fitness for binding NBS DNA, 0.499:
QARY

one-hybrid fitness for binding NBS DNA, 0.218:
RYKN

one-hybrid fitness for binding NBS DNA, 0.364:
QSTS

one-hybrid fitness for binding NBS DNA, 0.352:
QHIR

one-hybrid fitness for binding NBS DNA, ≤ 0.2:
SFRE
NGWG
SIAC
KQGK
IDPS
ICRN
NDES
PLNE
RGAY
IIPP
THSS
NHMG
RRMF
RQMD
RQMP
VAIA
LTDL
HGGT
AFTK
SQEG
CATP
LHPG
CDGK
SSSM
GDDT
QKAC
QKFF
QKAG
SHPD
QKML
HTHP
RGSE
SGGC
TILG
LRDT
RTGI
RYVH
RYKP
RYKD
RYVC
RYYC
KHNS
NLKT
YEHY
ADVD
SIIV
DVHC
VIQR
YNMS
QTWY
QLYY
QLDY
QKYY
QKDY
QPRY
GQTS
PQAC
GTQM
HAAV
KEKL
GHAV
VLHR
PYWE
HKSN
MTAW
VLNA
TGSV
QIYY
QAYY
QAFN
QADY
QIHY
QMDY
QAAY
QMYY
WTQT
RKML
FQSI
MFAL
SWRR
QSDY
QHDY
QSYY
QHYY
YIRY
NRDT
DRDT
NRNT
MDAV
TRPC
QPTS
QHTN
QMTD
QMTH
QKTD
QHTP
QKTN
IAMY
QCIF
PRQG
VKPT
YCVL
DHNQ
SNYG
PCIT
NGMR
RLHW
LRLN
RGQR
QHHQ
QHGN
QHHN
QHGD

one-hybrid fitness for binding NBS DNA, 0.248:
QHPR

one-hybrid fitness for binding NBS DNA, 0.421:
KRDT

one-hybrid fitness for binding NBS DNA, 0.989:
QHRR

one-hybrid fitness for binding NBS DNA, 0.396:
RYKH
QAFY

one-hybrid fitness for binding NBS DNA, 0.369:
RSMR

one-hybrid fitness for binding NBS DNA, 0.617:
KRNT

one-hybrid fitness for binding NBS DNA, 0.378:
QIRY

one-hybrid fitness for binding NBS DNA, 0.372:
QHTS

one-hybrid fitness for binding NBS DNA, 0.488:
QHRY

one-hybrid fitness for binding NBS DNA, 0.566:
QMRY

one-hybrid fitness for binding NBS DNA, 0.366:
QKFT

one-hybrid fitness for binding NBS DNA, 0.275:
QCYY

one-hybrid fitness for binding NBS DNA, 0.385:
RQMR

one-hybrid fitness for binding NBS DNA, 0.685:
QTRY

one-hybrid fitness for binding NBS DNA, 0.207:
KCNT

one-hybrid fitness for binding NBS DNA, 0.546:
QHGR

one-hybrid fitness for binding NBS DNA, 0.334:
QHRN

one-hybrid fitness for binding NBS DNA, 0.57:
RYKS

one-hybrid fitness for binding NBS DNA, 0.571:
QHHR

one-hybrid fitness for binding NBS DNA, 0.518:
QKRY

one-hybrid fitness for binding NBS DNA, 0.637:
QCRY

one-hybrid fitness for binding NBS DNA, 0.458:
QCTS

one-hybrid fitness for binding NBS DNA, 0.451:
QLRY

one-hybrid fitness for binding NBS DNA, 0.723:
RRMR

one-hybrid fitness for binding NBS DNA, 0.367:
RYKC

one-hybrid fitness for binding NBS DNA, 0.277:
QKFS

one-hybrid fitness for binding NBS DNA, 0.471:
QHYR

one-hybrid fitness for binding NBS DNA, 0.363:
QHWR

one-hybrid fitness for binding NBS DNA, 0.341:
RAMR

one-hybrid fitness for binding NBS DNA, 0.319:
RIMR
